Compound activity from PubChem.
The sample as a whole holds a higher share of hits than the screen did.
Giardia FBPA inh – qHTS Assay for Inhibitors of Fructose-1,6-bisphosphate Aldolase from Giardia Lamblia. A8B2U2. purified Giardia FBPA. Potency, µM (series often up to 59.6 µM), inactives show at the highest dose activity, negative = inhibition, actives largely listed as inhibitors. 290,000 tested, 0.71% active. AID 2451, 2010; note: potency is the fitted concentration of half-maximal effect; % is set by controls: 0 for no effect and ±100 for the full control effect; nearly all actives have a fitted effect of over 55% in size
Target sequence (A8B2U2 whole entry, looked up): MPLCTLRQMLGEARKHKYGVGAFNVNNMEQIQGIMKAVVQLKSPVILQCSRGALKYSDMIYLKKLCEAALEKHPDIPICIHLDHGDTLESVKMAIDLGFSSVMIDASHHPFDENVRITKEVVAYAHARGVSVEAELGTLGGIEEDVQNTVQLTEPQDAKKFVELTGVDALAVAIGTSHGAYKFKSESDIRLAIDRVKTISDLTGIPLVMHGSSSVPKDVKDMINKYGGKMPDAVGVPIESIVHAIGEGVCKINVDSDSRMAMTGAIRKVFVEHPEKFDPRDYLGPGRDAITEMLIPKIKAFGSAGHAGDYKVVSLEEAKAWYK
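Giardia FBPA (40 nM reagent) was preincubated 10 min at RT with compound (up to 57.5 uM final), then substrate plus GAPDH/TPI/NAD/arsenate coupling system with diaphorase/resazurin was added; resorufin fluorescence (525/598 nm) was read after 20 min.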
Shiga toxin inh – A qHTS for Small Molecule Inhibitors of Shiga Toxin; AID 2315, 2010; inhibition, % at 38.7 µM; 290,000 tested, 9.2% active; Vero cells, Shiga toxin protein synthesis inhibition reporter; in the data active = inhibition mostly above about 28%, no sharp cut-off; inactive = mostly below about 43%; note: 0% is about no effect
Tb PYK inh – qHTS of Trypanosoma Brucei Inhibitors; pyruvate kinase (Trypanosoma brucei), Q57TT1; TbPYK enzyme, Kinase-Glo Plus ATP luminescence, 45 min; Potency, µM (doses to about 76.8 µM), for the others: top-dose activity, negative = inhibition, usual class: inhibitors; 410,000 tested, 0.12% active; AID 624173, 2012; note: potency is the fitted concentration of half-maximal effect; % is set by controls: 0 for no effect and ±100 for the full control effect; nearly all actives have a fitted effect of over 50% in size
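Activity of T. brucei pyruvate kinase was followed by Kinase-Glo Plus luminescence after the enzyme reacted 45 min at room temperature with 130 uM ADP (final) and substrate. Test compounds were added before ADP at multiple concentrations.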
Cycloheximide cs – Cycloheximide Counterscreen for Small Molecule Inhibitors of Shiga Toxin | cell reporter, cycloheximide protein synthesis inhibition counterscreen | max response, % | 300,000 tested, 12% active | AID 2314, 2010; in the data active = max response mostly above about 13%, no sharp cut-off; inactive = mostly below about 14%; note: read at 38.3 µM for the half of the compounds with a filed dose; 0% is about no effect
LmPK inhibitor – qHTS Assay for Inhibitors of Leishmania Mexicana Pyruvate Kinase (LmPK); purified LmPK, Kinase-Glo ATP luminescence, 1 h; Potency, µM (titrated, usually from 57.5 µM), inactives show at the top dose activity change, negative = inhibition, most hits filed as inhibitors; 290,000 tested, 0.37% active; AID 1721, 2009; note: potency is the fitted concentration of half-maximal effect; % is set by controls: 0 for no effect and ±100 for the full control effect
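Purified LmPK (0.1 nM) converted ADP (0.1 mM) to ATP with PEP (0.5 mM) in imidazole buffer pH 7.2 with KCl and MgCl2, 1 h at room temperature. ATP was read by Kinase-Glo luminescence; data normalized to uninhibited and no-enzyme controls.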
RE007 growth inh – qHTS Assay for Inhibitors of the HIV-1 protein Vpr; S. pombe RE007 Vpr strain, BacTiter-Glo ATP luminescence, 24 h; AID 651644, 2012; 360,000 tested, 0.21% active; Potency, µM (top dose mostly 92.2 µM), inactives show at the top dose activity change, negative = less growth, most hits filed as inhibitors; active = well fitted falling curve with a large enough effect; inconclusive = small, poorly fitted or top-dose-only effect; inactive = no such curve, though single readings can be large or run the other way; note: potency is the fitted concentration of half-maximal effect; % is set by controls: 0 for no effect and ±100 for the full control effect; nearly all actives have a fitted effect of over 50% in size
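Fission yeast RE007 carrying one integrated HIV-1 vpr copy, seeded at OD 0.01 in PMG+AL medium with 23 nL pinned compound. Grown 24 h at 30 degrees; viability read by BacTiter-Glo luminescence after 5 min.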
Numbers without * were called inactive; i = inactive; ? = inconclusive; . = not tested or not shown; [ ] = another dose, or the depositor's remark. Unless noted, calls come from the whole dose curve; as a rule, active = well fitted curve in the direction sought with a large enough effect; inconclusive = small, poorly fitted or top-dose-only effect, or another doubt; inactive = no such curve, though single readings can be large; an effect the other way counts as inactive or inconclusive.

SMILES	Giardia FBPA inh	Shiga toxin inh	Tb PYK inh	Cycloheximide cs	LmPK inhibitor	RE007 growth inh
COc1ccc(-c2nnc(SCC(=O)Nc3cccc(C(F)(F)F)c3)nc2-c2ccc(OC)cc2)cc1	.	.	-1%	.	.	.
N/C(Cc1ccc(Cl)cc1Cl)=N\OC(=O)c1ccc(Br)o1	-6%	3	-4%	11	5%	?
CCN(C(=O)C1CCN(c2nc(-c3ccc(OC)cc3)no2)CC1)c1ccccc1	-4%	-1	0%	-2	1%	20%
COc1ccc(NC(=O)c2ccc(S(=O)(=O)N(C)c3ccccc3)cc2)cn1	-3%	16	-1%	15	0%	13%
COc1ccc(OC)c(NC(=O)N2CCc3ccccc3C2)c1	.	10	0%	16	-17%	-2%
O=C(CCS(=O)(=O)c1ccccc1)N1CCN(c2ccccc2)CC1	.	84*	-5%	40*	0%	-3%
Cc1ccc(CNC(=O)CCn2cc(-c3ccc(C)cc3)nc2-c2ccncc2)cc1	15%	1	-2%	-2	-9%	-11%
Cc1ccc(/C=N/Nc2cc(C)nc(NCc3ccccc3)n2)cc1	-6%	29	-2%	19*	4%	-15%
CCC(=O)Nc1ccccc1C(=O)C(=O)Nc1ccccc1	-1%	38*	2%	35*	-3%	5%
COCCn1cnc2c1c(=O)n(CC(=O)Nc1cc(C)on1)c(=O)n2Cc1ccccc1	2%	-18	-7%	-2	-3%	-8%
COc1cc(C)ccc1OCc1cc(C(=O)N(Cc2c(C)nn(C)c2C)C2CC2)no1	1%	76*	0%	52*	3%	3%
COc1ccc(NC(=O)CNC(=O)C2CCCCC2)cc1	9%	20	-3%	22*	6%	-3%
CCc1ccc(S(=O)(=O)c2nnn(-c3ccc(F)cc3)c2N)cc1	.	.	1%	.	.	.
Cc1cc2c(c(=O)n1Cc1ccccc1)C1O[C@](c3ccsc3)(Cc3ccccc31)O2	?	i	.	-3	-3%[11.5 µM]	.
CCCCC/C=C\C/C=C\C/C=C\C/C=C\CCCCCC(=O)NC(C)C(=O)O (stereo unspecified)	1%	.	.	.	.	.
Cc1ccccc1OCC(O)CO (stereo unspecified)	-5%	.	2%	.	.	.
COc1cc(C)ccc1OCCOCCOc1ccccc1[N+](=O)[O-]	-1%	11	6%	22*	1%	-22%
CN1C(=O)CC(Sc2ccccc2C(=O)O)C1=O (stereo unspecified)	3%	-3	-1%	10	-4%	-26%
Cc1cc(C)c(-c2csc(NC(=O)C3=COCCO3)n2)c(C)c1	.	.	11%	.	.	?
O=C(Cn1cc(C(=O)c2ccco2)c2ccccc21)Nc1ccccc1Cl	.	.	0%	.	.	.
Cc1cccc(Cn2c(SCc3ccc(C(=O)NCCc4ccccc4)cc3)nc3ccncc32)c1	.	.	1%	.	.	.
COc1ccc(-c2c(C)nn(-c3ccccc3)c2N)cc1	-1%	51	0%	23*	2%	-13%
Cc1cc(C(=O)N/N=C/c2c[nH]c3ccccc23)c(C)o1	2%	26	16%	27*	0%	-5%
COc1ccc(COc2cccc(C=O)c2)cc1	.	.	3%	.	.	?
COc1cccc2cc(C(C)=O)oc12	-1%	-5	-1%	-2	-3%	11%
SMILES	Giardia FBPA inh	Shiga toxin inh	Tb PYK inh	Cycloheximide cs	LmPK inhibitor	RE007 growth inh
COC(=O)c1cccc(-n2c(C)cc(C=O)c2C)c1C	0%	49*	-5%	19*	1%	20%
COc1ccc(C(=O)CSc2n[nH]c(=O)n2Cc2ccco2)cc1	10%	44*	-9%	32*	1%	8%
CC(=O)c1c(C)[nH]c(C(=O)Nc2ccccc2Cl)c1C	3%	46*	1%	19	-6%	-18%
COc1ccccc1N1CCN(C(=O)c2cc(-c3ccc(C)cc3)on2)CC1	-17%	55*	2%	19*	-11%	-10%
CC1CN(c2nc3ccccc3nc2C(C#N)C(=O)OC2CCCCC2)CC(C)O1 (stereo unspecified)	28%	1	-10%	1	3%	1%
CC1CC(=O)N(c2ccc(N(C)Cc3ccccc3)c([N+](=O)[O-])c2)C1=O (stereo unspecified)	-6%	54*	5%	18*	-1%	-7%
COc1cccc(NC(=O)C(C)OC(=O)CCCNC(=O)c2ccc(Cl)cc2)c1 (stereo unspecified)	.	100*	-1%	25*	0%	3%
COc1cc(OC)cc(C(=O)Nc2cccc(-c3cn4ccsc4n3)c2)c1	.	.	4%	.	.	.
N/C(=N\OC(=O)COc1ccc(Cl)cc1)c1cccnc1	4%	62*	-3%	15*	-2%	-25%
Clc1cccc(/C=N/Nc2ncnc3ccccc23)c1	0%	62*	-15%	35*	-7%	-3%
COC(=O)c1ccc(NC(=O)CSc2nc3ncccc3[nH]2)cc1	0%	22	-2%	12*	-3%	18%
CC1CN=C(Nc2cccc3ccccc23)S1 (stereo unspecified)	7%	37	2%	19*	1%	-2%
COc1ccc(O)c(C(=O)c2cnn(-c3ccc(Cl)cc3)c2)c1	-2%	40*	-5%	20	4%	-9%
Cc1nc2nc(NC(=O)c3ccc(C(C)(C)C)cc3)[nH]n2c(=O)c1C	.	.	-1%	.	.	.
c1cncc(-c2nc3cc4ccccc4cc3[nH]2)c1	-22%	62*	-3%	45*	?	-28%
CCOC(=O)c1c(C)[nH]c(C)c1S(=O)(=O)NCC(=O)N1CCN(c2ccccc2OC)CC1	.	.	-4%	.	.	.
COc1ccccc1-c1nc(-c2ccc(Br)cc2)no1	-1%	25	2%	30*	7%	4%
Cc1ccnc2nc(C(=O)OCC(=O)N3CCc4ccccc43)nn12	4%	2	-8%	-2	-7%	-9%
O=C(CCc1nc2ccccc2[nH]1)Nc1ccc2c(c1)OCCO2	-3%	26	7%	11	-2%	-12%
Cc1cc(N2CCN(C)CC2)nc2ccc(NC(=O)Nc3ccccc3Br)cc12	.	.	5%	.	.	.
CCC(C(=O)NC1CCCCC1)n1nc(C)c2sc3ccccc3c2c1=O (stereo unspecified)	.	.	4%	.	.	.
